Results from PubChem BioAssay AID2685 (National Center for Advancing Translational Sciences (NCATS), 2010).
Among all 320,000 compounds or so, about 2,100 (0.66%) were called active. Not shown: some 53% with an inconclusive outcome. The sample holds actives, similar compounds and a random draw of the others, so the mix is not that of the screen. The call rests on the fitted dose curve; in most records, active means well fitted inhibition curve with a large enough effect in the signal ratio, with a control signal flat (not every such curve was filed as active); inconclusive means small, poorly fitted or top-dose-only effect, or effect the other way, or a change in a side signal; inactive means flat fitted curve, though single readings scatter; the % refers to the signal ratio.

Experiment: qHTS Assay for Lipid Storage Modulators in Drosophila S3 Cells;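 on cell number change: cells counted by Cell Tracker Red CMTPX staining in the red channel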; on lipid storage change, negative = inhibition: on the % scale 0 is the no-effect control and ±100 the full control effect
Conditions: BODIPY lipid droplet fluorescence, 18-24 h, cells fed with added oleic acid; cell number change: measured here: cell count max response; series mostly up to 46.1 µM; lipid storage change, negative = inhibition: at the top concentration
Summary of the method: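 Drosophila S3 cells loaded with oleic acid (400 uM, as added) and compounds at several concentrations; lipid droplets imaged by 488-nm laser-scanning cytometry, 500–530 nm intensity and object ratio to cell channel. Percent activity normalized to 20 uM Triacsin C.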
Potency means the concentration at half of the fitted maximal effect.

Q: Which “lipid storage change, negative = inhibition” value does the source give for `O=C(NCC(O)c1ccc2ccccc2c1)c1c(F)cccc1F` (stereo not given) here?
A: 10.9% (inactive)

Q: What about the cell number change of the same compound?
A: 4.67%

Q: With `O=C(O)CCc1ccc(-c2ccc(F)cc2)n1Cc1ccco1` as the compound, how does the “lipid storage change, negative = inhibition” value read?
A: 3.2% (inactive)

Q: And the cell number change?
A: -0.476%

Q: With `Clc1ccc(-c2nnc(N3CCOCC3)o2)cc1` as the compound, how does the “lipid storage change, negative = inhibition” value read?
A: 4.05% (inactive)

Q: What about the cell number change of the same compound?
A: 3.72%

Q: Which “lipid storage change, negative = inhibition” value does the source give for `Nc1cccc2c1C(=O)N(C(=O)/C=C/c1ccc(F)cc1)C2=O` here?
A: -17.9% (inactive)

Q: And the cell number change?
A: -29.8%

Q: What does the source list for `COc1c(Cl)cnn(-c2ccccc2)c1=O`?
A: lipid storage change, negative = inhibition: 5.58% (inactive); cell number change: -2.85%

Q: With `CC(C)C(=O)Nc1ccc(C(=O)N2CCN(C(=O)c3ccco3)CC2)cc1` as the compound, how does the Potency read?
A: 4.61 µM (active)

Q: And the cell number change?
A: 6.86%

Q: With `CN(CCCNC(=O)COc1cc(=O)n(C)c2ccccc12)Cc1ccccc1` as the compound, how does the “lipid storage change, negative = inhibition” value read?
A: 6.06% (inactive)

Q: What about the cell number change of the same compound?
A: 1.19%

Q: Which “lipid storage change, negative = inhibition” value does the source give for `O=C(Nc1ccc(Cl)cc1)Nc1nnc(Cc2ccc([N+](=O)[O-])cc2)s1` here?
A: 7.97% (inactive)

Q: And the cell number change?
A: 3.06%

Q: Which results are given for `COc1ccc(OCc2nc3ccc(S(=O)(=O)Nc4ccccc4Cl)cc3[nH]2)cc1`?
A: lipid storage change, negative = inhibition: 0.493% (inactive); cell number change: 18.1%

Q: Which results are given for `Cc1ccc(C)c(S(=O)(=O)NCc2ccc(C(=O)N3CC(C)OC(C)C3)cc2)c1` (stereo not given)?
A: lipid storage change, negative = inhibition: -12.4% (inactive); cell number change: -9.56%

Q: Which “lipid storage change, negative = inhibition” value does the source give for `CCc1ccc(NC(=O)NCC2CCN(Cc3cccc(Cl)c3)CC2)cc1` here?
A: -2.08% (inactive)

Q: And the cell number change?
A: -23.4%

Q: Which results are given for `CCOc1ccc(N(CC(=O)NCCOc2ccc(C)cc2)S(=O)(=O)c2ccccc2)cc1`?
A: lipid storage change, negative = inhibition: 2.62% (inactive); cell number change: 23.7%

Q: For `C[C@@H](O)C1NC(=O)[C@H](CCCCN)NC(=O)c2cc([N+](=O)[O-])cc(I)c2OCC[C@@H](C(N)=O)NC1=O` (stereo not given in full), which “lipid storage change, negative = inhibition” value is on record?
A: 6.3% (inactive)

Q: And the cell number change?
A: -6.85%

Q: Which “lipid storage change, negative = inhibition” value does the source give for `Cc1ccc(NC(=O)c2c(O)c3ccccc3n(C)c2=O)nc1` here?
A: 8.6% (inactive)

Q: And the cell number change?
A: -15.8%

Q: Which results are given for `COc1ccc(NS(=O)(=O)c2ccc3oc(=O)ccc3c2)cc1`?
A: lipid storage change, negative = inhibition: -5.71% (inactive); cell number change: -11.6%

Q: With `O=C(/C=C/c1cccc([N+](=O)[O-])c1)N1CCOCC1` as the compound, how does the “lipid storage change, negative = inhibition” value read?
A: 11.4% (inactive)

Q: For `O=C(O)CN1C(=O)SC(Nc2ccccc2)C1=O` (stereo not given), which “lipid storage change, negative = inhibition” value is on record?
A: 5.61% (inactive)

Q: What about the cell number change of the same compound?
A: 7.54%

Q: Which results are given for `CCC1=NN2C(=N)/C(=C/c3ccc(OS(=O)(=O)c4ccccc4)c(OC)c3)C(=O)N=C2S1`?
A: Potency: 1.84 µM (active); cell number change: 4.58%

Q: For `COc1cc(OC)c(CN2CCCCCCC2)cc1Br`, which Potency is on record?
A: 29.1 µM (active)

Q: And the cell number change?
A: -11.5%

Q: Which Potency does the source give for `CC(=O)Nc1ccc(-n2c(C)nc(=O)c(-c3ccccc3)c2C)cc1` here?
A: 13 µM (active)

Q: And the cell number change?
A: 13.2%

Q: With `O=c1c(Cc2c(F)cccc2Cl)c(O)ccn1CCc1ccccn1` as the compound, how does the Potency read?
A: 14.1 µM (active)

Q: What about the cell number change of the same compound?
A: -22%

Q: Which “lipid storage change, negative = inhibition” value does the source give for `CC(C)N1CC2=C(OC(N)=C(C#N)C2c2cccnc2)/C(=C/c2cccnc2)C1` (stereo not given) here?
A: 11.8% (inactive)

Q: What about the cell number change of the same compound?
A: -0.305%

Q: With `COc1ccc(N2CCN(C(=O)c3ccc4nc(N5CCCCC5)sc4c3)CC2)cc1` as the compound, how does the “outcome” value read?
A: inactive

Q: With `Nc1nc(-c2ccccc2)cn1/N=C/c1ccccc1` as the compound, how does the “lipid storage change, negative = inhibition” value read?
A: 18.1% (inactive)

Q: And the cell number change?
A: 9.59%

Q: With `COc1ccccc1/C=N/OC(=O)c1ccc(F)cc1` as the compound, how does the “lipid storage change, negative = inhibition” value read?
A: -0.325% (inactive)

Q: And the cell number change?
A: 3.91%

Q: Which Potency does the source give for `Cc1ccc(-c2c(C(=O)N/N=C/c3ccc(C)o3)nnn2-c2nonc2N)cc1` here?
A: 2.06 µM (active)

Q: What about the cell number change of the same compound?
A: -11.5%

Q: With `NNC(=O)c1csc(-c2ncc(C(F)(F)F)cc2Cl)n1` as the compound, how does the “lipid storage change, negative = inhibition” value read?
A: 10.2% (inactive)

Q: And the cell number change?
A: 17.7%

Q: With `COc1cc(CNc2ncn[nH]2)ccc1OCC(=O)NC(C)(C)C` as the compound, how does the “lipid storage change, negative = inhibition” value read?
A: 15.6% (inactive)

Q: And the cell number change?
A: -0.636%

Q: Which “lipid storage change, negative = inhibition” value does the source give for `CC(c1ccccc1)n1c(CCCO)nc2ccccc21` (stereo not given) here?
A: 0.218% (inactive)

Q: What about the cell number change of the same compound?
A: -13.2%

Q: For `Cc1ccc(OCC(=O)OCC(=O)Nc2sccc2C(N)=O)cc1C`, which “lipid storage change, negative = inhibition” value is on record?
A: 4.32% (inactive)

Q: What about the cell number change of the same compound?
A: -3.96%

Q: Which “lipid storage change, negative = inhibition” value does the source give for `O=C(CCN1C(=O)/C(=C\c2ccccc2F)SC1=S)N1CCCCC1` here?
A: 0.243% (inactive)

Q: What about the cell number change of the same compound?
A: 13.6%

Q: For `CSCCNC(=O)Nc1c(-c2c(Cl)cccc2Cl)noc1C`, which “outcome” value is on record?
A: inactive

Q: Which “lipid storage change, negative = inhibition” value does the source give for `CC(Cl)C(=O)c1ccc2c(c1)CCN2C(=O)C1CC1` (stereo not given) here?
A: 4.02% (inactive)

Q: And the cell number change?
A: -1.68%

Q: With `CC(NC(=O)c1ccccc1NC(=O)CN1CCN(c2ccccc2O)CC1)c1ccccc1` (stereo not given) as the compound, how does the Potency read?
A: 8.2 µM (active)

Q: What about the cell number change of the same compound?
A: 14.4%

Q: For `O=c1[nH]n2cc(-n3cc([N+](=O)[O-])cn3)cnc2c1Br`, which “outcome” value is on record?
A: inactive

Q: Which “lipid storage change, negative = inhibition” value does the source give for `CCOC(=O)c1cccc(N2C(N)=NC(N)=NC2(C)C)c1` here?
A: 1.48% (inactive)

Q: What about the cell number change of the same compound?
A: 6.64%

Q: Which results are given for `CC(C)=C1SC(N2CCN(c3cccc(Cl)c3)CC2)=NC1=O`?
A: lipid storage change, negative = inhibition: -7.9% (inactive); cell number change: 5.96%

Q: Which “lipid storage change, negative = inhibition” value does the source give for `O=C(CCCc1ccccc1)c1ccc2c(c1)OCCO2` here?
A: 5.96% (inactive)

Q: And the cell number change?
A: -0.322%

Q: What does the source list for `CN(CC(O)COc1ccc2ccccc2c1)C1CCCCC1` (stereo not given)?
A: outcome: inactive; cell number change: -0.529%

Q: Which “outcome” value does the source give for `CCN1CCN(S(=O)(=O)c2ccc(Cl)c(C(=O)N(C)Cc3ccco3)c2)CC1` here?
A: inactive

Q: And the cell number change?
A: 2.03%

Q: With `CCN(CC)C(=O)c1cccc2c1C(=O)c1ccccc1-2` as the compound, how does the “lipid storage change, negative = inhibition” value read?
A: 9.17% (inactive)

Q: And the cell number change?
A: 11.5%

Q: With `COc1ccccc1NS(=O)(=O)c1ccc2c(c1)CCN2C(=O)CCC(=O)O` as the compound, how does the “lipid storage change, negative = inhibition” value read?
A: 11.3% (inactive)

Q: What about the cell number change of the same compound?
A: 0.926%

Q: With `c1coc(C2Nc3cccc4cccc(c34)N2)c1` as the compound, how does the “outcome” value read?
A: inactive

Q: And the cell number change?
A: -0.664%

Q: With `CC[n+]1c(/C=C/C=C/N(C(C)=O)c2ccccc2)sc2ccccc21` as the compound, how does the “outcome” value read?
A: inactive

Q: What about the cell number change of the same compound?
A: 10.1%

Q: Which results are given for `O=C(/C(=C/c1ccccc1)c1ccccc1)N1CCCCC1`?
A: lipid storage change, negative = inhibition: -0.342% (inactive); cell number change: -13.6%

Q: What does the source list for `COc1ccccc1Nc1nn2c(=O)c3ccc(C(=O)NCc4cccnc4)cc3nc2s1`?
A: outcome: inactive; cell number change: -12.9%

Q: With `CC(NC(=O)C1CCCN(C(=O)N(C)C)C1)c1ccccc1` (stereo not given) as the compound, how does the Potency read?
A: 25.9 µM (active)

Q: And the cell number change?
A: 2.04%
